Assay outcomes (PubChem)
Compounds with a hit are over-represented: about 22% of the library has one in this group of screens.
CYP2C19 inh = blockers of cytochrome P450 2C19 activity – biochemical, luminescence, ADME assay, primary screen; CYP2C19 Supersomes, luciferin-H EGE luminescence, 30 min; inhibition, % at 5 µM; 96,000 compounds, 21% hits; P33261; AID 778, 2007;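 active means CYP2C19 inhibition above a set limit at 5 µM in the primary screen, cut at about 50% in these data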;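 further: plate controls were negative control wells for no effect and 2.5 mM tranylcypromine positive control for full effect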
CYP2C9 inh = blockers of cytochrome P450 2C9 activity – biochemical, luminescence, ADME assay, primary screen; CYP2C9 Supersomes, luciferin-H conversion; inhibition, % at 5 µM; 96,000 compounds, 20% hits; AID 777, 2007;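 active means blocking of liver enzyme CYP2C9 beyond about 50% at 5 µM, limit read from the data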
Target sequence (P11712 whole entry, looked up): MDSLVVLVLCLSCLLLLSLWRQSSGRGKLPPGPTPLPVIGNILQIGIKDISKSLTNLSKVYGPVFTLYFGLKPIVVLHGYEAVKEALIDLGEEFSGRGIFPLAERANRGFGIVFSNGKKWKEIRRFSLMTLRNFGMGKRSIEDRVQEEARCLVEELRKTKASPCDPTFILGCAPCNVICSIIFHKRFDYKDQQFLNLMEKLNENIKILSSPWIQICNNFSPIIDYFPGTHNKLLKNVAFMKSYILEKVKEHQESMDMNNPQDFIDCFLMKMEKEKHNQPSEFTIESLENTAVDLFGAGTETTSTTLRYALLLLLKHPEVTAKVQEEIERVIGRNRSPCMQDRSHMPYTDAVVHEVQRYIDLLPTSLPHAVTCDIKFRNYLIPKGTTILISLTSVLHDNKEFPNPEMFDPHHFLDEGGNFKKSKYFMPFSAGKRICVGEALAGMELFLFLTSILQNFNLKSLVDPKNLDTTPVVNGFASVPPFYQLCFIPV
CYP2C9 activ = human CYP2C9 activators, primary screen, biochemical, luminescence; Cytochrome P450 2C9 (Homo sapiens), P11712; recombinant CYP2C9, luciferin-H conversion; hits give high values; factor 1 = untreated enzyme, 0 = blocked; 96,000 compounds, 1.4% hits; activation factor at 5 µM; AID 1024, 2008;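 active means activation factor of 2 or more for CYP2C9 at a 5 µM dose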;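 further: 0 = sulfaphenazole-blocked wells and 1 = vehicle-only wells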
E-sel TNF inh = E-selectin induction blockers in HUVEC – imaging, immunofluorescence, high content, primary screen. inhibition, % at 2 µM. 120,000 compounds, 0.71% hits. HUVEC TNFa-induced E-selectin immunofluorescence;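 active means inhibition above the batch mean plus 3 SD, and confirmed as a hit on visual image review, cut at about 43% in these data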;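 further: 0% = TNF-stimulated DMSO wells and 100% = unstimulated control wells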
F-actin modifier = modifiers of F-actin cytoskeleton organization, primary screen, imaging, HUVEC, phalloidin staining, high-content imaging; 91,000 compounds, 0.18% hits; HUVEC TNFa F-actin phalloidin imaging; AID 836, 2007; inhibition, % at 2 µM;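 active means inhibition above the batch mean plus 3 SD and confirmed as a hit by visual image inspection, cut at about 30% in these data, passing the limit was not always enough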
CYP2C19 act = human CYP2C19 activators, primary screen, biochemical, luminescence | recombinant CYP2C19, luciferin-H EGE luminescence; hits give high values; 0 = fully inhibited enzyme, 1 = untreated enzyme | activation factor at 5 µM | 96,000 tested, under 10 active | AID 1025, 2008;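 active means activation factor of at least 2 at 5 µM in the primary screen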;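 further: 0 = wells with 2.5 mM tranylcypromine and 1 = vehicle-only wells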
* = called active by the depositor; · = no result shown.

SMILES	CYP2C19 inh	CYP2C9 inh	CYP2C9 activ	E-sel TNF inh	F-actin modifier	CYP2C19 act
c1ccc(-c2cn3c4c(sc3n2)CCCC4)cc1	57*	19	0.8	-24	·	0.4
CCOC(=O)Nc1nc2ccccc2s1	-10	29	0.7	8	4	1.1
CCn1c(CNc2ccc(F)cc2)nnc1SCC(=O)OC1CCCCC1	32	51*	0.5	5	-38	0.7
Cc1cccc(NC(=O)COc2nsnc2N2CCOCC2)c1	56*	17	0.8	·	9	0.4
C=CCNc1sc(C(=O)c2ccccc2)c(N)c1C#N	37	-86	1.9	7	25	0.6
N#Cc1cn(CC(=O)NCc2cccnc2)c2ccccc12	80*	63*	0.4	-25	11	0.2
O=[N+]([O-])c1ccc2[nH]c3c(c2c1)CCCC3	·	·	·	-21	·	·
CCCn1c(SCC(=O)NCc2ccc(Cl)cc2)n[nH]c1=O	·	·	·	1	·	·
CCOc1ccc(OCC)c(NC(=O)CN2CCC(NC(=O)c3cccc(F)c3)CC2)c1	74*	68*	0.3	·	·	0.3
CC(C)(C)c1ccc(-c2n[nH]c(=S)n2C2CCCC2)cc1	26	11	0.9	12	4	0.7
Cc1ccc(S(=O)(=O)n2nc(-c3ccc(Cl)cc3)nc2NCc2ccco2)cc1	68*	48	0.5	-1	-6	0.3
Cc1cc(NC(=O)COn2nnc3ccc(Cl)cc32)no1	36	77*	0.2	-7	·	0.6
CCCCOc1ccccc1NC(=O)Cn1c(-c2nonc2N)nc2ccccc21	33	70*	0.3	-89	·	0.7
Cc1cc(C)n(CC(O)Cn2ccc3ccccc32)n1 (stereo not drawn)	72*	41	0.6	1	·	0.3
Clc1ccc(Oc2nnnn2-c2ccccc2)cc1	73*	48	0.5	-13	-15	0.3
CCN(CCNC(=O)C1CCCN(Cc2nc(-c3ccc(OC)cc3)oc2C)C1)c1ccccc1 (stereo not drawn)	55*	61*	0.4	-48	49	0.4
CO/N=C/NC(=O)c1ccc([N+](=O)[O-])c(CS(=O)(=O)c2ccc(Cl)cc2)c1	2	15	0.8	-44	-1	1
COc1ccc(CN=C(NS(=O)(=O)c2cccs2)SC)cc1	·	·	·	27	·	·
Clc1ccc(CSc2nnc(-c3ccncc3)o2)c(Cl)c1	81*	70*	0.3	8	-40	0.2
CNC(=O)c1sccc1S(=O)(=O)Cc1c(Cl)cccc1Cl	87*	54*	0.5	4	16	0.1
Clc1ccc(-c2noc(CSc3nnc(-c4ccncc4)n3-c3ccccc3)n2)cc1	66*	72*	0.3	12	2	0.3
O=C(O)c1cc(NC(=S)NC(=O)C(c2ccccc2)c2ccccc2)ccc1Cl	·	·	·	6	·	·
O=C(CSc1ncnc2c1oc1ccccc12)NCC1CCCO1 (stereo not drawn)	·	·	·	-2	·	·
O=C(Cc1ccccc1)NCc1ccc2c(c1)OCO2	95*	54*	0.5	0	-1	0.1
CCOC(=O)C1CCN(C(=O)c2sc3nc(-c4ccccc4)cn3c2C)CC1	30	37	0.6	·	·	0.7
SMILES	CYP2C19 inh	CYP2C9 inh	CYP2C9 activ	E-sel TNF inh	F-actin modifier	CYP2C19 act
COc1ccc(C2CC(c3cc(OC)ccc3OC)n3nnnc3N2)cc1 (stereo not drawn)	98*	78*	0.2	·	·	0
COc1cc(C)nc(OCCNS(=O)(=O)c2cc(C)ccc2C)n1	82*	-87	1.9	-46	19	0.2
Cc1ccccc1-c1noc(-c2ccccc2F)n1	-14	-10	1.1	3	·	1.1
COc1ccc(OC)c(S(=O)(=O)N(C)CC(=O)O)c1	10	8	0.9	-27	·	0.9
CN(CC(=O)N1CCCCCC1)S(=O)(=O)c1cccc2cccnc12	16	-226	3.3*	·	2	0.8
O=C(c1cccs1)N1CCN(C/C=C/c2ccccc2)CC1	60*	52*	0.5	-5	28	0.4
CCCCn1c(SCc2ccc(Cl)cc2)nc2c1c(=O)[nH]c(=O)n2C	19	25	0.8	-9	3	0.8
Cc1ccc(Sc2ncccc2COC(=O)Nc2ccccc2)cc1	21	55*	0.4	-43	9	0.8
COc1ccc(OC)c(NC(=O)COC(=O)c2cc3c(s2)CCC3)c1	·	·	·	-22	·	·
